An excerpt weighted towards active compounds, which were near 19% of everything screened.
DT40 TDP1 no CPT: qHTS for Inhibitors of human tyrosyl-DNA phosphodiesterase 1 (TDP1): qHTS in cells in absence of CPT. DT40 Tdp1-/- hTDP1 cells, no CPT, ATP luminescence, 48 h. Potency, µM (doses to about 46.2 µM), for the others: at the highest dose activity change, negative = growth inhibition, hits mostly inhibitors. hit rate 15% among 420,000; also: potency is read from the fitted curve at half-maximal effect; % is scaled to controls: 0 for no effect and ±100 for the full control effect; nearly all actives have a fitted effect of over 55% in size
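Stably hTDP1-transfected Tdp1-null chicken DT40 cells were treated with library compounds minus camptothecin and grown for at least 48 hr at 37 °C, after which cellular ATP was quantified by luminescence.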
MCF10A rerep: A quantitative high throughput screen for small molecules that induce DNA re-replication in MCF 10a normal breast cells; MCF 10A DNA re-replication, Hoechst nuclear intensity, 48 h; Potency, µM (top dose mostly 46.1 µM), for the others: top-dose activity, positive = re-replication, hits mostly activators; hit rate 2.9% among 350,000; also: potency is read from the fitted curve at half-maximal effect; % of control where 0% means no effect; nearly all actives have a fitted effect of over 50% in size
Chronic BCR inh: qHTS Assay to Find Inhibitors of Chronic Active B-Cell Receptor Signaling; ABC-DLBCL IkBa-CBG/CBR reporter, luminescence ratio, 4 h; Potency, µM (series often up to 46.1 µM), for inactives: at the highest dose activity change, negative = inhibition, hits mostly inhibitors; hit rate 0.05% among 340,000; AID 493014, 2011; active = well fitted inhibition curve with a large enough effect in the signal ratio, with a control signal flat, not every such curve was filed as active; inconclusive = small, poorly fitted or top-dose-only effect, or effect the other way, or a change in a side signal; the % refers to the signal ratio;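 also: potency is read from the fitted curve at half-maximal effect; plate controls were basal doxycycline-induced cells for no effect and cells given 10 µM MG132 for full effect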
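TMD8 ABC-DLBCL cells carrying doxycycline-inducible green luciferase fused to IkappaBalpha plus unfused red luciferase were exposed to compounds (up to 46 uM) for 4 hrs at 37C. Activity came from the overlap-corrected green/red luminescence ratio.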
IL-1B inflam inh: qHTS for Inhibitors of Inflammasome Signaling: IL-1-beta AlphaLISA Primary Screen; THP-1 LPS/ATP IL-1B secretion, AlphaLISA, 16 h; active compounds read low; activity change, % at 57.5 µM; hit rate 4.7% among 360,000; in the data active = activity change below about -50%; inconclusive = mostly about -30% to -49%; also: % is scaled to controls: 0 for no effect and ±100 for the full control effect
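THP-1 cells pretreated 1 hr with compounds (up to 57.5 uM final), then stimulated with LPS (250 ng/mL final) plus ATP (1.25 mM final); secreted IL-1B measured by AlphaLISA after 16 hr, decreased signal indicating inhibition.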
DT40 TDP1 CPT: qHTS for Inhibitors of human tyrosyl-DNA phosphodiesterase 1 (TDP1): qHTS in cells in presence of CPT | chicken DT40 Tdp1-/-;hTDP1 cells + 20 nM CPT, ATP luminescence, 48 h | Potency, µM (highest dose often 46.2 µM), without a hit: at the highest dose activity change, negative = growth inhibition, usual class: inhibitors | hit rate 12% among 420,000 | AID 686979, 2013; also: potency is read from the fitted curve at half-maximal effect; % is scaled to controls: 0 for no effect and ±100 for the full control effect; nearly all actives have a fitted effect of over 55% in size
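Chicken DT40 Tdp1-/- cells stably complemented with human TDP1 were seeded at 400 cells/well in medium containing 20 nM camptothecin, exposed to pin-transferred compounds, and grown at 37 °C for at least 48 hr. Viability was read as ATP luminescence.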
SW480 rereplic: A quantitative high throughput screen for small molecules that induce DNA re-replication in SW480 colon adenocarcinoma cells; hit rate 1.8% among 340,000; Potency, µM (highest dose often 46.1 µM), without a hit: at the highest dose re-replication activation, actives largely listed as activators; SW480 DNA re-replication, Hoechst DNA content imaging, 48 h; also: potency is read from the fitted curve at half-maximal effect; % of control where 0% means no effect; nearly all actives have a fitted effect of over 55% in size
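Treated cells incubate 48 hr (37 C, 5% CO2), are stained 40 min with Hoechst, and nuclear fluorescence is enumerated; a rise in nuclei with high DNA signal marks re-replication.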
* = called active by the depositor; i = inactive; ? = inconclusive; · = no result given; [ ] = another dose, or the depositor's remark. Unless noted, calls follow the shape of the dose curve; as a rule, active = well fitted curve in the direction sought with a large enough effect; inconclusive = small, poorly fitted or top-dose-only effect, or another doubt; inactive = no such curve, though single readings can be large; an effect the other way counts as inactive or inconclusive.

SMILES	DT40 TDP1 no CPT	MCF10A rerep	Chronic BCR inh	IL-1B inflam inh	DT40 TDP1 CPT	SW480 rereplic
O=c1c(-c2cc(F)cc(F)c2)nc2cnc(N3CCOCC3)nc2n1-c1ccccc1	-5%	·	·	·	5%	·
COc1ccc(-c2cn3nc(N4CCC(C(=O)NCc5cccc(Cl)c5)CC4)sc3n2)cc1	-29%	·	·	·	?	·
O=C(CCc1nc2cccnc2n1Cc1cccs1)Nc1cccc(Cl)c1	?	·	·	·	16µM*	·
CN(C)c1ccc(/C=C/c2ccnc3ccccc23)c(F)c1	13µM*	·	·	·	?	·
COc1ccc(N2CCN(C(c3ccc4ncccc4c3)c3nnnn3C(C)C)CC2)cc1 (configuration not stated)	10%	1%	-9%	13	-14%	-8%
O=[N+]([O-])c1cc2c(cc1Br)-c1ccccc1C2	26µM*	·	·	37	-9%	·
O=C(c1ccccc1)N1CCN(C(=O)c2nn3c(C(F)(F)F)cc(-c4ccccc4)nc3c2Br)CC1	18µM*	?	-7%	-18	?	5%
O=C1OC(c2ccccc2)(c2cc(Br)ccc2O)c2ccccc21 (configuration not stated)	?	?	·	-92*	18µM*	?
Cc1c(Cl)cccc1-n1c(SCC(=O)NCc2cccs2)nnc1-c1ccncc1	?	?	?	7	-15%	-3%
Cc1cc(C)nc(Sc2nc(C)nc3c2oc2ccccc23)n1	23µM*	?	?	?	?	?
CCCCCCCC(=O)OCC(O)CO (configuration not stated)	5%	5%	-1%	-6	-5%	-2%
c1cc[n+](CCCC[n+]2ccccc2)cc1	9%	?	0%	11	3%	4%
CC(C)C[C@H]1CN(CCCC[C@@H]2CNC(=O)C(=O)N2CC2CCCCC2)C(=O)C(=O)N1CC1CCCCC1	-28%	·	·	-4	0%	·
CC(=O)O[C@@H](C)C[N+](C)(C)C	·	2%[20.6 µM]	·	·	·	2%[20.6 µM]
CCC(C)Cn1c(C)nc2ccccc21 (configuration not stated)	10µM*	-5%	?	38	?	-3%
CC(C)Nc1nc(NCCOc2ccccc2)c2sccc2n1	9.2µM*	·	·	-72*	21µM*	·
O=C(c1cccc(F)c1)N1CCN(Cc2c[nH]c3ccccc23)CC1	?	0%	?	-8	?	-4%
CCc1nn2cc(C(=O)c3cc(Cl)ccc3O)cnc2c1-c1ccc(F)cc1	?	?	13%	-77*	?	5%
CN(Cc1cccc(Cl)c1Cl)c1ccc(S(=O)(=O)N2CCCCC2)cc1[N+](=O)[O-]	21µM*	5%	5%	-11	?	7%
CN(C)c1ccc(NC(=O)CCN2C(=O)c3cccc([N+](=O)[O-])c3C2=O)cc1	17%	1%	4%	28	0%	-1%
COc1cccc(-c2cnc3c(NC=O)cc(-c4ccc(OC)cc4OC)cn23)c1	0.021µM*	·	·	47	0.015µM*	·
COc1ccc(C2=NN(CC(=O)NCCc3ccccc3)C(=O)CC2)cc1	-15%	·	-9%	·	-1%	·
CCN(CC)S(=O)(=O)c1ccc(N2CCOCC2)c(NC(=O)C23CC4CC(CC(Cl)(C4)C2)C3)c1	23µM*	?	?	4	?	-27%

Assay outcomes from PubChem BioAssay.
